# Test results taken from PubChem BioAssay (NCI).
# Compounds without any hit were thinned out: in the full panel of roughly 83,000, 20% have a hit.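 Compound tested at a single concentration for 48 hours in 96-well plates; a percent growth value below 10 was scored as active.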 Activity calls are given as the source filed them.
# System: MOLT-4 leukemia
# Test: NCI-60 one-dose screen, 48 h (100 = growth as untreated, 0 = no growth, -100 = all killed)
# Conditions: 10 µM unless noted
row,Compound,growth
1,O=C(O)Cc1ccccn1,89.3% (inactive)
2,CC(C)(C)CC1(C)NC(=O)NC1=O (configuration not stated),93.2% (inactive)
3,COc1cc(CC#N)c([N+](=O)[O-])cc1OC,94.6% (inactive)
4,CN(C)CCOC(=O)Nc1ccc(Cc2ccc(NC(=O)OCCN(C)C)cc2)cc1,37.6% [100 µM] (inactive)
5,Cc1cc2nc(C)c(C)nc2cc1C,106% (inactive)
6,CCCCc1ccc2nc(NC(=O)OC)[nH]c2c1,-18.9% (active)
7,NCC(O)C(O)C(O)C(O)CO (configuration not stated),101% (inactive)
8,CCNc1ccc2ccccc2c1N=Nc1ccc(N=Nc2ccccc2)cc1,82.2% (inactive)
9,O=Cc1ccc(O)c(O)c1,80.5% (inactive)
10,CC(=O)C1C(=O)C(=O)N(c2cccc([N+](=O)[O-])c2)C1=O (configuration not stated),101% (inactive)
11,C1Cc2onc(-c3noc4c3CCC4)c2C1,110% (inactive)
12,O=C(O)c1cc(I)ccc1O,108% (inactive)
13,C=CCS(C)(=O)=O,109% (inactive)
14,O=C(OCc1ccccc1)n1nnc2ccccc21,116% (inactive)
15,CC(=O)N=c1ccc2nc3c(cc(N)c4ccccc43)oc-2c1,-37.2% (active)
16,CN1CCCN(C(c2ccccc2)c2ccc(Cl)cc2)CC1 (configuration not stated),89.5% (inactive)
17,COc1ccc(/C=C\C(=O)/C=C/c2ccc(OC)cc2)cc1,68.2% (inactive)
18,CCOC(=O)c1ccc(NC(C)=O)o1,79.1% (inactive)
19,CCOC(=O)c1cc(Cl)c(O)c(Cl)c1,89.6% (inactive)

row,Compound,growth
1,NNc1ncccn1,110% (inactive)
2,CCCC1OC(c2ccco2)OCC1CC (configuration not stated),89.3% (inactive)
3,Cc1ccc(N2C(=O)c3cccc4c(N)c(S(=O)(=O)O)cc(c34)C2=O)cc1,115% (inactive)
4,Clc1ncnc2nc[nH]c12,100% (inactive)
5,C/C(=N\Nc1ccc([N+](=O)[O-])cc1[N+](=O)[O-])c1ccc(Br)cc1,104% (inactive)
6,N#Cc1ccc(OC(=O)Nc2c(Cl)cc(Cl)cc2Cl)cc1,111% (inactive)
7,Nc1ncnc2c1ncn2C1OC(CO)C2OC21 (configuration not stated),111% (inactive)
8,CN(C)c1ccc(/C=C/C(=O)c2ccc(NC(N)=O)cc2)cc1,91.7% (inactive)
9,NC(=O)N1CCOCC1,93.7% (inactive)
10,CN1C(=O)NC(c2ccc(Cl)cc2)(c2ccc(Cl)cc2)C1=O,89.1% (inactive)
11,Cc1ccc(C)c(CN(C)C)c1O,124% (inactive)
12,O=C(OCC1CCCO1)c1ccc([N+](=O)[O-])cc1 (configuration not stated),101% (inactive)
13,S=C(NCc1ccccc1)N1CCC(CCCC2CCN(C(=S)NCc3ccccc3)CC2)CC1,88.5% (inactive)
14,N#Cc1ccc2nc[nH]c2c1,109% (inactive)
15,O=S(=O)(O)c1cccc2cccnc12,100% (inactive)
16,O=S(=O)(O)c1cccnc1,79.6% (inactive)
17,S=CN1CCCCC1,109% (inactive)
18,Cc1ccccc1CC(N)C(=O)O (configuration not stated),109% (inactive)
